Source: PubChem BioAssay (several laboratories)
TPT1 inh – Candida albicans TPT1 enzyme inhibitors, primary screen, biochemical, fluorescence polarization | recombinant caTPT1, FP RNA substrate dephosphorylation | inhibition, % at 5 µM | AID 1962, 2009 | tRNA 2'-phosphotransferase TPT1 (Candida albicans SC5314) | hit rate 0.81% among 300,000;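 active = inhibition above the mean of all tested compounds plus 3 SD, set per screening campaign, cut at about 24% in these data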
IDE inh – human IDE inhibitors in live cells, primary screen, fluorescence polarization, HEK cells, FAbetaB substrate; hit rate 0.41% among 320,000; Insulin-degrading enzyme (Homo sapiens), P14735; inhibition, % at 5.59 µM; AID 434962, 2010; FAbetaB cleavage;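 active = percent inhibition above the average of all tested compounds plus 3 SD, set per screening campaign, cut at about 16% in these data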;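 also: IDE supplied by intact live HEK cells; FP after avidin binding of uncleaved biotin substrate so inhibition keeps polarization high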
Target sequence (P14735 whole entry, looked up): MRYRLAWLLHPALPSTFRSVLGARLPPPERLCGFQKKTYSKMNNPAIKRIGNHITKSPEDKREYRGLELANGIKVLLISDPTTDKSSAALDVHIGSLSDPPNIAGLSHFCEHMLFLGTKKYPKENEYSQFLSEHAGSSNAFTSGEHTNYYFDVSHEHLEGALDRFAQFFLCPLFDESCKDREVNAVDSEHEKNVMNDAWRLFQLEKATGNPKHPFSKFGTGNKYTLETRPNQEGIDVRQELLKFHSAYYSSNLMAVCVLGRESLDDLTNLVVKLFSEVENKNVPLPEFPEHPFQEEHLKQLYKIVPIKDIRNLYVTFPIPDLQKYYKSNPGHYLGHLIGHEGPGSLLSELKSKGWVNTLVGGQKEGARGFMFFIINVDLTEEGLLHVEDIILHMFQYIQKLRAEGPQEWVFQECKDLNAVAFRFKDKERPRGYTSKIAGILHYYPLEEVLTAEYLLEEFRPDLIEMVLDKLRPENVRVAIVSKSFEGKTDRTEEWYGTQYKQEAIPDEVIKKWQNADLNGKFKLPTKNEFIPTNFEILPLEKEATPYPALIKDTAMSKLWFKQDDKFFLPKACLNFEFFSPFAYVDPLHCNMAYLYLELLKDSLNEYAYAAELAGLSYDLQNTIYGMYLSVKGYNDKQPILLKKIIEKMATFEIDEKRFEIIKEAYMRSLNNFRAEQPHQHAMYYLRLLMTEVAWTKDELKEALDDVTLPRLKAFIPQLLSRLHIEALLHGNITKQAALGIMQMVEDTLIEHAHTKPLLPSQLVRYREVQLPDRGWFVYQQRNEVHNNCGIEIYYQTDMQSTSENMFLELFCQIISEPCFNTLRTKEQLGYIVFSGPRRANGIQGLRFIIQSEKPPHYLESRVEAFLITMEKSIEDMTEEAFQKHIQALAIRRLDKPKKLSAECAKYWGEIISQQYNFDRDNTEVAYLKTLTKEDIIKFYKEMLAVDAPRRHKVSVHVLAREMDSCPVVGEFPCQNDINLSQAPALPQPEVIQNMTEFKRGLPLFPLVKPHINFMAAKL
IDE act – human IDE activators in live cells, primary screen, fluorescence polarization, HEK cells, FAbeta-B substrate; Insulin-degrading enzyme (Homo sapiens), P14735; hit rate 0.073% among 340,000; AID 493087, 2011; FAbeta-B cleavage; 0% vehicle, 100% cell-free pure enzyme wells; activation, % at 5.96 µM;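 active = activation above the mean of all tested compounds plus 3 SD, set per screening campaign, cut at about 17% in these data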
Calb FLC – C. albicans growth inhibition with fluconazole, primary screen, CaCi-2 strain, Alamar Blue fluorescence; C. albicans CaCi-2 (fluconazole-resistant clinical isolate) + fluconazole, 48 h; growth inhibition, % (concentration not given with the values); hit rate 0.57% among 300,000; AID 1979, 2009;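 active = growth inhibition above about 58% in most replicates, limit read from the data, passing the limit was not always enough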;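 also: all wells also contain fluconazole at 8 µg/ml as a sub-toxic cotreatment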
Rin1-Abl PPI inh – inhibitors of Rin1-Abl protein binding, primary screen, biochemical, TR-FRET; Tyrosine-protein kinase ABL1 (Homo sapiens) + Ras and Rab interactor 1 (Homo sapiens), …; inhibition, % at 7.35 µM; hit rate 0.4% among 360,000; in the data active = inhibition above about 5%, passing the limit was not always enough
Rpn11 inh – Rpn11 (PSMD14) deubiquitinase inhibitors, primary screen, biochemical, fluorescence polarization, uHTS. 26S proteasome non-ATPase regulatory subunit 14 (Homo sapiens), O00487. human 26S proteasome, Ub4-pepOG fluorescence polarization; 20S core pre-blocked with epoxomicin. inhibition, % at 20 µM. hit rate 0.59% among 360,000;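 active = inhibition at 20 µM, scaled to each plate's controls, above about 33%, limit read from the data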
Of the large screens only hits and unclear results are named; the others gave an inactive call; ! = not active in a repeat. Sampled rows, rich in hits. Any-hit rate of the full collection: about 2.3%.

COc1cccc(-n2nnnc2SCC(=O)Nc2ccccc2OC)c1	none
COc1ccc(S(=O)(=O)NCCSCc2ccc(Cl)cc2)cc1NC(C)=O	none (no result: TPT1 inh, IDE inh, Calb FLC)
C/C(=N\Nc1ccc(F)cc1F)c1ccc(Br)s1	Calb FLC 102
CC(=O)c1ccc(NC(=O)c2ccc(NC(=O)c3ccco3)cc2)cc1	Rpn11 inh active
O=C(CCS(=O)(=O)c1ccccc1)Nc1nc2cc3c(cc2s1)OCCO3	Calb FLC 81.9
CC1Cc2ccccc2N1C(=O)c1ccc(N2CCCC2)c([N+](=O)[O-])c1 (configuration not stated)	none
COc1cc(C(=S)N2CCN(c3ccccc3Cl)CC2)cc(O)c1O	Calb FLC 91
Cc1cnc(NC(=O)c2cccs2)s1	none
N#C/C(=C\c1ccccc1)C(=O)Nc1nncs1	none
Cc1cc(C)c2ccc(N)nc2c1O	Calb FLC 107.3
CC(=O)N1CCC(=NNc2nc3ccccc3s2)CC1	Calb FLC 99.4
COc1ccc(/C=N/NC(=O)c2ccc(N(C)S(=O)(=O)c3ccccc3)cc2)cc1OC	none
O=c1cnnc(N/N=C/c2ccccn2)[nH]1	Calb FLC 95.4
O[C@H]1C[C@H](c2ccccc2)N(Cc2cccs2)C[C@@H]1n1cc(C2CC2)nn1	none (no result: TPT1 inh, IDE inh, IDE act, Calb FLC)
COc1ccc(CN(CCN(C)C)c2ccccn2)cc1	none (no result: Calb FLC)
CCCS(=O)(=O)c1nnnn1-c1cccc(OC)c1	Calb FLC 82.2
CCc1cc2c(-c3ccccc3)cc(=O)oc2cc1OC(C)C(=O)O (configuration not stated)	none
CC(C)(C)OC(=O)N[C@@H](Cc1ccccc1)C(=O)NCC1CCC(C(=O)N[C@@H](CC(=O)O)C(=O)O)CC1 (some centres not stated)	none
O=c1cc2oc3cc(O)c(O)cc3c(-c3ccccc3O)c-2cc1O	Rin1-Abl PPI inh 67 (no result: TPT1 inh, IDE inh, Calb FLC)
COc1cccc(C2c3cc4c(cc3OC(NNC(N)=O)C2C)OCO4)c1O (configuration not stated)	none (no result: TPT1 inh, IDE inh, Calb FLC)
COc1ccc(NC(=O)CN(C)CC(=O)Nc2ccc3c(c2)CCC3)cc1	none
CS(=O)(=O)c1nc(-c2cccs2)cc(C(F)(F)F)n1	Calb FLC 96.9 (no result: IDE act, Rin1-Abl PPI inh, Rpn11 inh)
CC(=O)c1cccc(Nc2ccc(Br)cc2)c1	none (no result: TPT1 inh, IDE inh, IDE act, Calb FLC)
CC(C)C[C@H]1CN=C(Nc2ccccc2)N1CCCC1CCCCC1	Calb FLC 77
CC(C(=O)c1ccccc1)[n+]1cccc(Br)c1 (configuration not stated)	Calb FLC 75
C#CCOCCOCCOCCNc1nc(N2CCN(C(=O)CCCCCCCCCCNC(=O)[C@H](CCCCN)n3cc(C[C@@H](C)CC)nn3)CC2)nc(N2CCN(C(=O)CCCCCCCCCCNC(=O)[C@H](CCCN=C(N)N)n3cc(C[C@@H](C)CC)nn3)CC2)n1	IDE act 47.3, Rpn11 inh 127.5 (no result: Calb FLC)
COC(=O)c1ccc(COC(=O)C2CCN(S(=O)(=O)c3ccccc3C(=O)OC)CC2)cc1	none (no result: TPT1 inh, Calb FLC)
Cc1[nH]c2ccccc2c1C(=O)CSc1ccccc1	none
N#C/C(=C\c1ccc(-c2ccc(F)cc2)o1)C(=O)Nc1nc(-c2cccs2)cs1	none
COc1ccc(-c2cc(N)n(S(=O)(=O)c3c(F)c(F)c(F)c(F)c3F)n2)cc1OC	Calb FLC 76
CN(C)S(=O)(=O)c1ccc(N2CCCC2)c(C(=O)NNC(=O)COc2ccc(Cl)cc2)c1	none
CC(=O)n1cc(Nc2ccc([N+](=O)[O-])cc2)c2ccccc21	none
O=C1/C(=C\c2ccc(O)cc2)SC(=S)N1c1cccnc1	IDE inh 88, Calb FLC inconclusive
C/C(CC(C)(C)C1CCCCC1)=N\NC(N)=S	Calb FLC 104
COc1ccccc1NS(=O)(=O)c1cc2c3c(c1)CCN3C(=O)CC2	none
O=C(NCc1ccccc1)c1sc(=S)n2c1[nH]c(=O)c1ccccc12	Calb FLC 87
O=C1CC(NS(=O)(=O)c2ccc([N+](=O)[O-])cc2)CN1c1ccc(Cl)cc1 (configuration not stated)	none
CCC(=O)NC(c1cccs1)c1cc(Cl)c2cccnc2c1O (configuration not stated)	Calb FLC 99
Cc1ccccc1N1CCN(CCN2C(=O)CC(=C3c4ccccc4-c4ccccc43)C2=O)CC1	Calb FLC 90
C#CCOCCOCCOCCNc1nc(N2CCN(C(=O)CCCCCCCCCCNC(=O)[C@H](CCCCN)n3cc(C)nn3)CC2)nc(N2CCN(C(=O)CCCCCCCCCCNC(=O)[C@H](CCCN=C(N)N)n3cc(C[C@@H](C)CC)nn3)CC2)n1	none (no result: IDE act, Calb FLC, Rin1-Abl PPI inh, Rpn11 inh)
CCCCN1C(N)=NC[C@@H]1Cc1ccc(O)cc1	none
Nc1ccc(C(=O)N2CCN(S(=O)(=O)c3ccc4c(c3)OCCO4)CC2)cc1[N+](=O)[O-]	none
CC1CCC(C(C)C)C(OC(=O)C[n+]2cc(-c3ccc(Cl)cc3)n3c2CCCCC3)C1 (configuration not stated)	Calb FLC 95
CC(C)CC(=O)NCc1ccc2[nH]c3c(c2c1)CCCC3	Calb FLC 119.0
COc1ccc(C2C(C(=O)c3cccs3)=C(O)C(=O)N2c2nncs2)cc1 (configuration not stated)	Calb FLC 116
COc1ccc(OCC(=O)Nc2cccc(-c3nc4ccccc4o3)c2)cc1	none
CCCCn1c(=O)[nH]c(=O)c2c1nc(-c1ccc(-c3ccccc3Br)o1)n2CC	Calb FLC 104
Cc1ccc(NC(=O)COc2ccc(Br)cn2)cc1	none
O=C(NCCCl)NNC(=O)c1cc2ccccc2cc1O	none
COc1cc(OC)c2cc(C(=O)N/N=C/c3ccccc3O)[nH]c2c1	Calb FLC 81.1
O=C(Nc1cc(F)cc(F)c1)c1ccc(NCCCN2CCCCCC2)c([N+](=O)[O-])c1	Calb FLC 98.3
NC(=O)CC12CC3CC(C1)CC(CC(N)=O)(C3)C2	Calb FLC 87
COc1cc(C(=O)NCCC(=O)NC2CCC(C)CC2)cc(OC)c1OC (configuration not stated)	none
COC(=O)c1ccc(COC(=O)CCNS(=O)(=O)c2ccc(C)c(C)c2)cc1	none (no result: TPT1 inh, IDE inh, Calb FLC)
Cc1cc([N+](=O)[O-])ccc1-c1ccc(C2Nc3ccccc3C(=O)N2O)o1 (configuration not stated)	Calb FLC 101
O=C(c1cc2c(s1)CCCCC2)N1CCN(c2ncccn2)CC1	Calb FLC 76.1
CCCSC1=N/C(=C\c2ccc3c(c2)OCO3)C(=O)S1	none
